Test results reported in PubChem BioAssay (NCATS).
Inconclusive results are not listed. Where a call stands in place of a potency, no number is given. Calls of active or inactive are those of the source. Unless noted, calls follow the shape of the dose curve; as a rule, active = well fitted curve in the direction sought with a large enough effect; inconclusive = small, poorly fitted or top-dose-only effect, or another doubt; inactive = no such curve, though single readings can be large; an effect the other way counts as inactive or inconclusive.

Legend:
[1] = qHTS Assay for Identifying Gametocytocidal Compounds (AID 743244); also: potency is read from the fitted curve at half-maximal effect;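 as to max response: actives lower the fluorescent signal which means gametocytes are killed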; settings: P. falciparum 3D7 stage III-V gametocytes, alamarBlue, 72 h; max response: stronger effect = lower value
Procedure, shortened: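 P. falciparum 3D7 stage III–V gametocytes (20,000 cells/well) were exposed to compounds for 72 h at 37 °C, 5% CO2. AlamarBlue was then added for 24 h; decreased resorufin fluorescence (Ex 525/Em 598 nm) indicated loss of viability.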

[2] = qHTS assay for measurement of the activity of small molecule inhibitors on Zika virus induced Caspase-3 activity in human iPSC derived neural progenitor cells (hNPCs) (AID 1224857); also: nearly all actives have a fitted effect of over 65% in size
Procedure, shortened: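 hNPCs seeded 350 cells/well, cultured 16–20 h; compounds added 1 h before ZIKV (2 FFU/cell), 37 C 6 h. Caspase-Glo 3/7 luminescence after 30 min RT; % inhibition from induction scaled to uninfected (0%) and infected (100%) wells.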

[3] = qHTS assay for measurement of the activity of small molecule inhibitors on Zika virus induced Caspase-3 activity in human astrocytoma cells (AID 1224859)
Procedure, shortened: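 Luminescence read-out (Caspase-Glo 3/7, 30 min RT) of caspase activity in SNB-19 cells infected 6 h with ZIKV, 2 FFU/cell, after 1 h compound pretreatment; % inhibition from induction normalised to uninfected (0%) and infected (100%) wells.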

[4] = qHTS profiling for inhibitors of Plasmodium falciparum (3D7) proliferation (AID 743322; call rule not given here;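 also: infected erythrocytes exposed to compound for 72 h before lysis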); settings: P. falciparum 3D7 proliferation; at 28.7 µM (top of the series) unless noted
Procedure, shortened: (§1)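 Parasite DNA was quantified by SYBR Green I fluorescence (ex 485, em 535 nm) after overnight lysis in saponin/Triton buffer at room temperature. Cultures at 0.3% parasitemia and 2.5% hematocrit were first exposed to compound for 72 h at 37 C; signals were normalised to artemisinin (0.29 uM) and vehicle wells.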

[5] = qHTS profiling for inhibitors of Plasmodium falciparum (DD2) proliferation (AID 743323; call rule not given here); settings: lower = more inhibition; at 28.7 µM (top of the series) unless noted
Procedure, shortened: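 P. falciparum Dd2-infected erythrocytes (0.3% parasitemia, 2.5% hematocrit) exposed 72 h at 37 C, 5% CO2. Lysis with SYBR Green, overnight at room temperature, fluorescence 485/535 nm; normalized to 0.29 uM artemisinin and DMSO.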

[6] = qHTS profiling for inhibitors of Plasmodium falciparum (HB3) proliferation (AID 743324); settings: Plasmodium falciparum HB3 blood-stage proliferation; at 28.7 µM (top of the series) unless noted
Procedure, shortened: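 SYBR Green fluorescence (485 ex/535 em) of lysed cultures, incubated overnight at room temperature in the dark, quantifies parasite DNA. Infected erythrocytes at 0.3% parasitemia and 2.5% hematocrit were exposed 72 h; values normalized to DMSO and 0.29 uM artemisinin controls.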

[7] = qHTS profiling of the MIPE4 collection as inhibitors of Plasmodium falciparum (3D7) proliferation (AID 743344; call rule not given here); settings: P. falciparum 3D7 in erythrocytes, SYBR Green DNA fluorescence, 72 h; at 28.5 µM (top of the series)
Procedure, shortened: as §1

[8] = qHTS profiling of the MIPE4 collection as inhibitors of Plasmodium falciparum (DD2) proliferation (AID 743345; call rule not given here); settings: P. falciparum Dd2 in erythrocytes, SYBR Green DNA, 72 h; at 28.5 µM (top of the series)
Procedure, shortened: as §1

[9] = qHTS profiling of the MIPE4 collection as inhibitors of Plasmodium falciparum (DD2) proliferation (Rep 2) (AID 743346; call rule not given here); settings: P. falciparum Dd2 in erythrocytes, SYBR Green DNA, 72 h; at 28.5 µM (top of the series)
Procedure, shortened: as §1

[10] = qHTS profiling of the MIPE4 collection as inhibitors of Plasmodium falciparum (HB3) proliferation (AID 743347; call rule not given here); settings: P. falciparum HB3 in erythrocytes, SYBR Green DNA, 72 h; at 28.5 µM (top of the series)
Procedure, shortened: as §1

[11] = qHTS assay for small molecule agonists of the antioxidant response element (ARE) signaling pathway measured by Nrf2-dependant transcriptional activity (AID 720636; active = well fitted curve in the direction sought with a large enough effect in the repeat runs; an effect the other way counts as inactive or inconclusive;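 also: HepG2 cells with an ARE-driven luciferase reporter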)
Procedure, shortened: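 HepG2 ARE-luc reporter line, 1% dialyzed FBS; 6 hr attachment at 37 C, compound pinned in, 16 hr at 37 C/5% CO2; ONE-Glo, 30 min RT, luminescence read.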

[12] = qHTS assay for small molecule antagonists of the retinoid-related orphan receptor gamma (ROR-gamma) signaling pathway - cell viability counter screen (AID 720652; active = well fitted curve in the direction sought with a large enough effect in the repeat runs; an effect the other way counts as inactive or inconclusive;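 also: CHO reporter cells with doxycycline-induced ROR-gamma expression; compound exposure lasted 16 hr before ATP read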)
Procedure, shortened: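 Steps: seed CHO cells bearing TET-inducible ROR and ROR response element-luciferase; rest 5 hr at 37 C; add compound, then doxycycline; incubate 16 hr; add CellTiter-Glo and read luminescence as ATP-based viability.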

[13] = qHTS assay for small molecule agonists of the antioxidant response element (ARE) signaling pathway measured by Nrf2-dependant transcriptional activity - cell viability counter screen (AID 720653; active = well fitted curve in the direction sought with a large enough effect in the repeat runs; an effect the other way counts as inactive or inconclusive); settings: ARE-bla HepG2 viability, CellTiter-Glo ATP luminescence, 16 h; stronger effect = lower value
Procedure, shortened: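 ARE-bla HepG2 cells treated with compounds for 16 h at 37C; this counter screen measures viability as intracellular ATP by CellTiter-Glo luminescence after 30 min at room temperature.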

[14] = qHTS assay for cell viability of HEK293 cells (AID 743288); settings: ATP luminescence (CellTiter-Glo), 18 h, stronger effect = lower value; also: nearly all actives have a fitted effect of over 50% in size
Procedure, shortened: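 Quantitative high-throughput screen: compounds were pinned onto parental HEK293 cells (2,000 per well) after a minimum 5 h settling at 37 C, incubated 18 h at 37 C, and intracellular ATP measured by luciferase luminescence.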

[15] = qHTS assay for cell viability of the p53RE-bla HCT-116 cell line (AID 743292); also: nearly all actives have a fitted effect of over 55% in size
Procedure, shortened: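 Luminescent ATP quantitation (CellTiter-Glo) served as the viability read-out; reagent was added after 16 h compound exposure at 37 C and read after 30 min at room temperature. Cells: p53RE-bla HCT-116, 4,000 per well.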

For `CCc1oc2ccccc2c1C(=O)c1cc(I)c(O)c(I)c1`, the max response [1] was 0.665% (inactive), the Potency [2] was “inactive” and the outcome [3] was “inactive”.

With `C[C@@H](O)[C@H]1C(=O)N2C(C(=O)O)=C(S[C@@H]3CN[C@H](CNS(N)(=O)=O)C3)[C@H](C)[C@H]12` the max response [1] was 13.8% (inactive), the Potency [2] was “inactive” and the outcome [3] was “inactive”.

For `N[C@H](C(=O)O)[C@@H](O)c1ccc(O)c(O)c1`, the max response [1] was 1.39% (inactive), the Potency [2] was “inactive” and the outcome [3] was “inactive”.

For `CCN(CC)CCOc1ccccc1C(=O)CCc1ccccc1`, the max response [1] was -3.28% (inactive), the Potency [2] was “inactive” and the outcome [3] was “inactive”.

With `Cn1c(=O)c2[nH]c(Br)nc2n(C)c1=O` the max response [1] was -3.24% (inactive), the Potency [2] was “inactive” and the outcome [3] was “inactive”.

In the case of `CCCCCCCCCCC[C@@H](C[C@@H]1OC(=O)[C@H]1CCCCCC)OC(=O)[C@H](CC(C)C)NC=O`, the max response [1] is reported as -7.75% (inactive), the Potency [2] is reported as “inactive” and the outcome [3] is reported as “inactive”.

In the case of `CC(=O)Nc1ccc(S(=O)(=O)Nc2ccc([N+](=O)[O-])cc2)cc1`, the max response [1] is reported as 3.59% (inactive), the Potency [2] is reported as “inactive” and the outcome [3] is reported as “inactive”.

For `C[N+]1(C)CCC(=C(c2ccccc2)c2ccccc2)CC1`, the remaining parasite growth % (stronger effect = lower value) [4] was 4.05% [at 18.4 µM], the activity, percent of control [5] was 22.2% [at 18.4 µM] and the Potency [2] was “inactive”. For the same compound, the outcome [3] was “inactive”.

With `C=CCN1CCc2nc(N)sc2CC1` the max response [1] was 14.4% (inactive) and the Potency [2] was “inactive”.

With `CNCCCCOc1ccccc1Cc1ccccc1` the Potency [1] was 18.7 µM (active), the remaining parasite growth % (stronger effect = lower value) [4] was 65.9% and the activity, percent of control [5] was 31.1%. The remaining proliferation (% of control), lower = more inhibition [6] was 42.9%, the Potency [2] was “inactive” and the outcome [3] was “inactive”.

In the case of `NS(=O)(=O)Cc1noc2ccccc12`, the max response [1] is reported as -3.32% (inactive), the parasite growth, % of DMSO control [7] is reported as 102% and the parasite growth remaining, % of DMSO control (lower = more inhibition) [8] is reported as 99.5%. The parasite growth, % of control (lower = inhibition) [9] was 74.3%, the growth, % of control [10] was 106% and the Potency [2] was “inactive”. The outcome [3] was “inactive”.

For `COc1cc(O)c(C(=O)c2ccccc2)cc1S(=O)(=O)O`, the max response [1] was -9.98% (inactive) and the Potency [2] was “inactive”.

In the case of `O=C1OC2(c3ccccc31)c1cc(Br)c(O)c(Br)c1Oc1c2cc(Br)c(O)c1Br`, the max response [1] is reported as -3.43% (inactive) and the Potency [2] is reported as “inactive”.

For `CN1CCN(C2=Nc3ccccc3Sc3ccc(Cl)cc32)CC1`, the max response [1] was -0.118% (inactive) and the Potency [2] was “inactive”.

For `N=C(N)N1CCc2ccccc2C1`, the max response [1] was 4.79% (inactive) and the activity change, negative = inhibition [2] was -12.7% [at 4.53 µM] (inactive).

In the case of `CCCCNC(=O)NS(=O)(=O)c1ccc(N)cc1`, the max response [1] is reported as 19.8% (inactive) and the Potency [2] is reported as “inactive”.

In the case of `COc1cc([C@H]2Oc3cc([C@H]4Oc5cc(O)cc(O)c5C(=O)[C@@H]4O)ccc3O[C@@H]2CO)ccc1O`, the outcome [11] is reported as “inactive”, the outcome [12] is reported as “inactive” and the max response [13] is reported as -21.7% (inactive). The max response [1] was -1.37% (inactive), the max response [14] was 5.85% (inactive) and the outcome [15] was “inactive”. The Potency [2] was “inactive”.
